Records with an inconclusive call do not appear. Where a call stands in place of a potency, no number is given. Unmarked numbers belong to inactive results. Calls of active or inactive are those of the source. Calls follow the shape of the full dose curve.
Potency is read from the fitted curve at half-maximal effect.

The assay can be described thus: A High-Content qHTS Against Drug Library for the Identification of Small Molecules that Inhibit DYT1 Early Onset Primary Dystonia-Associated Cell Pathology (AID 1645839). The conditions noted are these: HEK293 Flp-In EGFP-delE TorsinA, punctate imaging, 48 h; series mostly up to 46.1 µM. From the text: Nicole Calakos M.D., Ph.D.
Duke University School of Medicine, Durham, NC
In DYT1 dystonia due to delGAG in the TOR1A gene, there is a robust and widely replicated finding of TorsinA protein mislocalization caused when the mutant protein is in excess of the wildtype protein (1-7). Stable HEK293 cell lines were created that replicate this phenomenon. Inducible expression of an EGFP-hu delE TorsinA encoding cDNA causes pronounced punctate cellular distribution. […] This phenotypic difference in EGFP-huTorsinA fusion protein distribution serves as an indicator of cell pathology. […] RNAi screen results with the assay were validated in DYT1 patient cell phenotypes, intersected with a known dystonia gene, and led to discovery of new human genetic dystonia associations.
The bioassay described herein is a high-content image screen with two readouts. The "%pathology" readout is the primary qHTS data channel, while the "cellcount" is the counterscreen qHTS channel. Desired active compounds are those that show inhibition in %pathology channel but no activity or minimal toxicity in cellcount readout.
1. Kustedjo, K., Bracey, M.H., and Cravatt, B.F. (2000). […] J. Biol. Chem. 275, 27933 - 27939.
2. Bragg, D.C., Kaufman, C.A., Kock, N., and Breakefield, X.O. (2004). Inhibition of N-linked glycosylation prevents inclusion formation by the dystonia-related mutant form of torsinA. Mol. Cell. Neurosci. 27, 417 - 426.
3. Gonzalez-Alegre, P., and Paulson, H.L. (2004). Aberrant Cellular Behavior of Mutant TorsinA Implicates Nuclear Envelope Dysfunction in DYT1 Dystonia. J. Neurosci. 24, 2593 - 2601.
4. Goodchild, R.E., and Dauer, W.T. (2004). Mislocalization to the nuclear envelope: an effect of the dystonia-causing torsinA mutation. Proc. Natl. Acad. Sci. U. S. A. 101, 847 - 852.
5. Kock, N., Allchorne, A.J., Sena-Esteves, M., Woolf, C.J., and Breakefield, X.O. (2006). RNAi blocks DYT1 mutant torsinA inclusions in neurons. Neurosci. Lett. 395, 201 - 205.
6. Hewett, J.W., Nery, F.C., Niland, B., Ge, P., Tan, P., Hadwiger, P., Tannous, B.A., Sah, D.W.Y., and Breakefield, X.O. (2008). siRNA knock-down of mutant torsinA restores processing through secretory pathway in DYT1 dystonia cells. Hum. Mol. Genet. 17, 1436 - 1445.
7. Calakos, N., Patel, V.D., Gottron, M., Wang, G., Tran-Viet, K.N., Brewington, D., Beyer, J.L., Steffens, D.C., Krishnan, R.R., and Zuchner, S. (2010). Functional evidence implicating a novel TOR1A mutation in idiopathic, late-onset focal dystonia. J. Med. Genet. 47, 646 - 650.
8. Rittiner* JE, Caffall* ZF, Hernandez-Martinez R, Sanderson SM, Pearson JL, Tsukayama KK, Liu AY, Xiao C, Tracy S, Shipman MK, Hickey P, Johnson J, Scott B, Stacy M, Saunders-Pullman R, Bressman S, Simonyan K, Sharma N, Ozelius LJ, Cirulli ET, Calakos N. Functional Genomic Analyses of Mendelian and Sporadic Disease Identify Impaired eIF2alpha Signaling as a Generalizable Mechanism for Dystonia. Neuron. 2016 Dec 21;92(6):1238-1251. doi: 10.1016/j.neuron.2016.11.012. Epub 2016 Dec 8. PMID: 27939583; PMCID: PMC5320521.
High-content, High-throughput Drug Screening Assay
The TorsinA mislocalization assay was modified from the previously published assay to accommodate compound testing in 1536 well format.1 Briefly, Flp-In T-REx 293 cells from Invitrogen in which a single copy of a cDNA is recombined into a specific genomic locus was used to create tetracycline-inducible expression of cDNA encoding either EGFP-hTOR1A (WT) or EGFP-delE hTOR1A (DYT1). WT and DYT1 cells were diluted to a concentration of 2 x 10^5 cells/mL in reduced serum media (DMEM High Glucose containing 1% tetracycline-tested FBS, 2 mM L-Glutamine, and 1% Penicillin/Streptomycin). 4 µl of WT cells and 4 µl of DTY1 cells were added to column 1 and columns 2-48, respectively, of a poly-D-lysine-coated, low base, black, clear bottom 1536 well plate (Corning, Corning, NY) using the BioRAPTR FRD Microfluidic Workstation (Beckman Coulter, Indianapolis, IN). The final cell number was 800 cells/well. […]
For orientation: qHTS replaces the single test concentration by a dilution series.
With `CCOC(=O)COc1ccc2c(C)c(CCN(CC)CC)c(=O)oc2c1Cl`, the Potency result is “inactive”.

Turning to `CN1C(CCl)Nc2cc(Cl)c(S(N)(=O)=O)cc2S1(=O)=O` (stereo not given), the Potency result is “inactive”.

Consider `CC[C@@H](CO)NCCN[C@@H](CC)CO`, for which the Potency result is “inactive”.

In the case of `Cc1c(F)c(N2CCNC(C)C2)cc2c1c(=O)c(C(=O)O)cn2C1CC1` (stereo not given), the Potency entry was “inactive”.

As for `CC(Cc1ccccc1)(NC(=O)CN)c1ccccc1` (stereo not given), the Potency entry is “inactive”.

With `CC(C)(CO)[C@@H](O)C(=O)NCCCO`, the Potency entry is “inactive”.

With `CCC(=O)c1c(O)cc(O)cc1O`, the Potency entry was “inactive”.

In the case of `CC(=O)[C@H]1CC[C@H]2[C@@H]3C[C@H](C)C4=CC(=O)CC[C@]4(C)[C@H]3[C@@H](O)C[C@]12C`, the Potency result was “inactive”.

In the case of `CC(=O)OCC(=O)[C@@]12OC(C)(C)O[C@@H]1C[C@H]1[C@@H]3C[C@H](F)C4=CC(=O)C=C[C@]4(C)[C@@]3(F)[C@@H](O)C[C@@]12C`, the Potency result is “inactive”.

For `CCOC(=O)OC(C)OC1=C(C(=O)Nc2ccccn2)N(C)S(=O)(=O)c2ccccc21` (stereo not given), the Potency result was “inactive”.

In the case of `Cc1cc(O)c(C(C)C)cc1Cl`, the Potency entry was “inactive”.

On to `CC(Cc1cccc(C(F)(F)F)c1)NCCOC(=O)c1ccccc1` (stereo not given), for which the Potency result was “inactive”.

For the compound `Oc1ccc(Cl)c2cccnc12`, the Potency result was “inactive”.

Take `CC(=O)Oc1ccc(C(c2ccc(OC(C)=O)cc2)c2ccccn2)cc1`: the Potency result was “inactive”.

As to `CN(C)CCOc1ccccc1Cc1ccccc1`, the Potency entry was “inactive”.

Regarding `CCOC(=O)n1ccn(C)c1=S`, the Potency entry was “inactive”.

For the compound `C[C@H]1[C@H](NC(=O)/C(=N/OC(C)(C)C(=O)O)c2csc(N)n2)C(=O)N1S(=O)(=O)O` (stereo in doubt), the Potency result is “inactive”.

With `CCCCOc1ccc(C(=O)CCN2CCCCC2)cc1`, the Potency was 10 µM (active).

Consider `CC1(C)O[C@@H]2C[C@H]3[C@@H]4C[C@H](F)C5=CC(=O)C=C[C@]5(C)[C@H]4[C@@H](O)C[C@]3(C)[C@]2(C(=O)CO)O1`, for which the Potency entry was “inactive”.

As to `C[C@]12CCC(=O)C=C1[C@@H]1C[C@@H]1[C@H]1[C@@H]3[C@@H]4C[C@@H]4[C@@]4(CCC(=O)O4)[C@@]3(C)CC[C@@H]12`, the Potency result was “inactive”.

Take `Cc1ccc(C(=O)C(C)CN2CCCCC2)cc1` (stereo not given): the Potency entry was “inactive”.

In the case of `Cc1nc2n(c(=O)c1CCN1CCC(c3noc4cc(F)ccc34)CC1)CCC[C@H]2O`, the Potency entry was “inactive”.

With `CC1(C)O[C@@H]2C[C@H]3[C@@H]4CCC5=CC(=O)CC[C@]5(C)[C@@]4(F)[C@@H](O)C[C@]3(C)[C@]2(C(=O)CCl)O1`, the Potency result was “inactive”.

For `Nc1nc2ncc(CNc3ccc(C(=O)N[C@@H](CCC(=O)O)C(=O)O)cc3)nc2c(=O)[nH]1`, the Potency entry is “inactive”.

As for `CC(C)NC[C@@H](O)COc1cccc2ccccc12`, the Potency result was “inactive”.

`Nc1ccc(C(=O)O)cc1`: the Potency entry is “inactive”.

For `CC(=O)OCC(=O)[C@@]1(OC(C)=O)[C@@H](C)C[C@H]2[C@@H]3C[C@H](F)C4=CC(=O)C=C[C@]4(C)[C@@]3(F)[C@@H](O)C[C@@]21C`, the Potency entry was “inactive”.

Consider `CCCCC(=O)O[C@]1(C(=O)CO)CC[C@H]2[C@@H]3CCC4=CC(=O)CC[C@]4(C)[C@H]3[C@@H](O)C[C@@]21C`, for which the Potency entry is “inactive”.

As to `CCCC(=O)Nc1ccc(OCC(O)CNC(C)C)c(C(C)=O)c1` (stereo not given), the Potency entry was “inactive”.

For `CCCCCCC[N+](CC)(CC)CCCCc1ccc(Cl)cc1`, the Potency entry is “inactive”.

As for `COc1cc(/C=C/C(=O)O[C@H]2CC[C@]34C[C@]35CC[C@]3(C)[C@@H]([C@H](C)CCC=C(C)C)CC[C@@]3(C)[C@@H]5CC[C@H]4C2(C)C)ccc1O`, the Potency entry was “inactive”.

For `CCN1CCCC1=O`, the Potency entry is “inactive”.

Consider `O=C(O)CCCCC(=O)O`, for which the Potency result is “inactive”.

As to `CN(C)/N=N/c1nc[nH]c1C(N)=O`, the Potency entry was “inactive”.

As to `CC1(C)O[C@@H]2C[C@H]3[C@@H]4C[C@H](F)C5=CC(=O)CC[C@]5(C)[C@H]4[C@@H](O)C[C@]3(C)[C@]2(C(=O)CO)O1`, the Potency result is “inactive”.

For the compound `O=S1(=O)c2cccc3cccc(c23)N1CCCN1CCN(c2ccc(F)cc2)CC1`, the Potency result is “inactive”.

On to `CC(C)COC(=O)c1ccc(N)cc1`, for which the Potency entry was “inactive”.

In the case of `C[C@]12C=CC(=O)C=C1[C@@H](F)C[C@@H]1[C@@H]2[C@@H](O)C[C@@]2(C)[C@H]1CC[C@]2(O)C(=O)CO`, the Potency entry was “inactive”.

For `COc1cc(-c2ccc(=O)[nH]n2)ccc1OC(F)F`, the Potency entry is “inactive”.

Take `Nc1ccc(/C=C/c2ccc(N)cc2S(=O)(=O)O)c(S(=O)(=O)O)c1`: the % pathology change, negative = correction was 12.8% [at 0.369 µM].
